# Out of some 420,000 compounds screened, about 50,000 (12%) were called active. Roughly 26% stayed inconclusive and do not appear here. Calls come from the whole dose curve; as a rule, active = well fitted inhibition curve with a large enough effect; inconclusive = small, poorly fitted or top-dose-only effect; inactive = flat fitted curve, though single readings scatter. The sample as a whole holds a higher share of actives than the screen did.
# Assay: qHTS for Inhibitors of human tyrosyl-DNA phosphodiesterase 1 (TDP1): qHTS in cells in presence of CPT; note: nearly all actives have a fitted effect of over 55% in size
# Conditions: chicken DT40 Tdp1-/-;hTDP1 cells + 20 nM CPT, ATP luminescence, 48 h; series mostly up to 46.2 µM; activity change, negative = growth inhibition: at the top concentration
# How it was run: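 Chicken DT40 Tdp1-/- cells stably complemented with human TDP1 were seeded at 400 cells/well in medium containing 20 nM camptothecin, exposed to pin-transferred compounds, and grown at 37 °C for at least 48 hr. Viability was read as ATP luminescence.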
# % is set by controls: 0 for no effect and ±100 for the full control effect; potency is the fitted concentration of half-maximal effect.
Structure (SMILES),Potency,"activity change, negative = growth inhibition"
CCOc1ccc2oc(C(=O)N(CC)CC(=O)Nc3ccc(NC(C)=O)cc3)c(C)c2c1,,0.608% (inactive)
Nc1ccccc1Sc1ccc(C(F)(F)F)cc1[N+](=O)[O-],,-16.5% (inactive)
COc1ccc(-c2c(C#N)cnc(C)c2C)c(O)c1OC,,19.2% (inactive)
O=S(=O)(c1ccc(OCC(O)CN2CCN(c3ccccc3Cl)CC2)cc1)N1CCOCC1 (centres undefined),14.6 µM (active),
O=C(CN(C(=O)c1csnn1)c1cccc(Cl)c1)NC1CCCC1,,-0.246% (inactive)
O=C(NCCCN1CCOCC1)c1cc(-c2cccc(O)c2)on1,,-24.8% (inactive)
CCn1cc(CNC(=O)c2cc([N+](=O)[O-])c(C)c([N+](=O)[O-])c2)cn1,,-0.555% (inactive)
COc1ccc(S(=O)(=O)N2CCC(C(=O)NCCC(=O)Nc3ccccc3OC)CC2)cc1,,-19% (inactive)
CCn1nc(C)c(CNC(=O)C2CCC(=O)N(Cc3cccc(F)c3)C2)c1C (centres undefined),,-11.6% (inactive)
O=C(Cc1ccccc1)NCc1ccc(F)cc1,,-7.47% (inactive)
CC(CN1CCOCC1)OC(=O)c1ccc(Cl)cc1Cl (centres undefined),,5.64% (inactive)
Cc1c(C2=CCN(S(=O)(=O)c3ccc(Cl)cc3)CC2)c2ccccc2n1C,,-25% (inactive)
CC(CCN1CCN=C1N(C)C)c1ccccc1 (centres undefined),,-1.58% (inactive)
O=C(COC(=O)CCc1ccc(S(=O)(=O)N2CCOCC2)cc1)Nc1cccc(Cl)c1,,1.87% (inactive)
CSc1sc(C)cc1C1C(C#N)=C(N)N(c2cccnc2)C2=C1C(=O)CCC2 (centres undefined),11.6 µM (active),
CN1CCN(C(CNC(=O)c2ccccc2F)c2ccc3c(c2)OCO3)CC1 (centres undefined),,6.41% (inactive)
N#Cc1c(N)nc2c(c1N)CC(C(F)(F)F)O2 (centres undefined),,0.681% (inactive)
Cc1cc(C)cc(NC(=O)c2cccc(NC(=O)C3C4CC5OC(=O)C3C5C4)c2)c1 (centres undefined),,-4.86% (inactive)
CCCCN1C(=O)C(=O)N(CC(=O)Nc2cccc(C(C)=O)c2)C1=O,,4.23% (inactive)
CC(C)NC(=O)N1CC[C@@]2(CCCN(C(=O)c3ccco3)C2)C1,,0.86% (inactive)
O=S(=O)(NCc1cccnc1)c1ccc(Br)s1,,-22.4% (inactive)
Cc1nc(COc2cccc(Cl)c2)sc1C(=O)/C=C/N(C)C,,-0.0849% (inactive)

Structure (SMILES),Potency,"activity change, negative = growth inhibition"
COCCNc1ncnc2ccc(-c3cccnc3)cc12,14.6 µM (active),
CC(=O)c1c(C)[nH]c(C(=O)OCC(=O)Nc2cc(S(=O)(=O)N3CCCCC3)ccc2C)c1C,,0.51% (inactive)
O=C(NC1=NCCS1)c1ccc(Cl)s1,,-8.25% (inactive)
CCCCN1C(=S)NC[C@@H]1C(C)CC (some centres undefined),,-7.68% (inactive)
Cc1cc(C)n2nc(C(=O)N3CCN(Cc4ccc5c(c4)OCO5)CC3)nc2n1,,2.69% (inactive)
CC(C)CC(=O)N1CCN(Cc2ccccc2Br)CC1,,0.503% (inactive)
c1ccc2cc(C3=NCCN3)ccc2c1,,4.03% (inactive)
CCC(C)c1ccc(NC(=S)NCc2ccccn2)cc1 (centres undefined),,-8.87% (inactive)
O=c1c2ccccc2nnn1CSc1nc2sc3c(c2c(=O)n1CC1CCCO1)CCC3 (centres undefined),16.4 µM (active),
Cc1cc(Nc2ccc(C(=O)N3CCCCC3)cc2)c2cccc(C)c2n1,,-29.6% (inactive)
COc1ccc(Cc2nc3ccc(C(=O)NCc4ccc(OC)cc4OC)cc3o2)cc1,16.4 µM (active),
ClC/C=C/C[n+]1ccccc1Cl,,-26.5% (inactive)
Cn1c(=O)[nH]c(=O)c2c1nc(NCCc1ccccc1)n2Cc1ccc(F)cc1,23.1 µM (active),
CCCc1nn2c(=O)cc(COC(=O)c3ccc(NC(=O)C(C)Oc4ccccc4)cc3)nc2s1 (centres undefined),,-4.78% (inactive)
CC(C)NC(=S)N1CCN(C(c2ccccc2)c2ccccc2)CC1,29.1 µM (active),
CCc1nc2c(OCCOc3ccccc3)cccn2c1N(C)C(=O)c1cccs1,25.9 µM (active),
COc1ccc(N2CCN(C(=O)CN3C(=O)COc4ccccc43)CC2)cc1,,0.58% (inactive)
CNC(=O)CN1C(=O)NC(c2ccccc2)(c2ccccc2)C1=O,,-0.402% (inactive)
CCOC(=O)N1CCN(C(=O)C2CCN(c3ncnc4c3sc3cccc(F)c34)CC2)CC1,8.2 µM (active),
CC(C)(O)C1=C[N+](=O)CC=C1,,-6.98% (inactive)
Cc1ccc(CN2CCN(/N=C/c3cccnc3)CC2)c(C)c1,,5.42% (inactive)
CNC(=S)NNC(=O)c1sccc1OCc1ccccc1,,-5.88% (inactive)

Structure (SMILES),Potency,"activity change, negative = growth inhibition"
Cc1cc(C(=O)N/N=C/c2ccc(N3CCOCC3)cc2)c(C)o1,,-6.34% (inactive)
CCOC(=O)CSc1nnc(-c2cccc(Br)c2)o1,,-10.6% (inactive)
CC(=O)[C@@]12O[C@@H]1C[C@H]1[C@@H]3CC[C@H]4C[C@@H](O)CC[C@]4(C)[C@H]3CC[C@@]12C,,-12.2% (inactive)
CN(C)c1nc(-c2cccnc2)nc(-c2ccc(Cl)cc2)c1C#N,,-57.4% (inactive)
COc1ccc(/C=C(/NC(=O)c2ccccc2)C(=O)Nc2cccc(C(=O)O)c2)cc1,,2.84% (inactive)
COc1ccc(C2=NS(=O)(=O)N(C)C(C(=O)N3CCCCC3)=C2)cc1,,-1.91% (inactive)
COc1cc(NC(=O)Cn2c(=O)n(Cc3ccco3)c(=O)c3oc4ccccc4c32)cc(OC)c1,,-3.53% (inactive)
COc1ccccc1C1=Nc2cccc3cccc(c23)N1,5.17 µM (active),
CC(=NNC(=O)c1ccc2nc[nH]c2c1)c1ccc(Br)cc1,,-16.2% (inactive)
Cc1ccccc1Nc1nc(N)nc(COC(=O)CCC(=O)c2ccc(F)cc2)n1,,-18.4% (inactive)
COc1ccccc1-n1c(SCC(=O)Nc2ccc(Cl)cc2)nc(O)c(Cc2ccccc2)c1=O,,-21.9% (inactive)
COc1ccccc1CN1CCC(CNC(=O)c2cnn(-c3cccc(Cl)c3)c2C2CCN(C(=O)OC(C)(C)C)CC2)CC1,7.31 µM (active),
CC(C)CCn1cnc2c1c(=O)n(CC(=O)NC(N)=O)c(=O)n2Cc1ccccc1,,-21.6% (inactive)
Cc1nc2cc(C(F)(F)F)ccc2n1CCNc1nc(-c2cc(Cl)c(N)c(Cl)c2)cs1,23.1 µM (active),
O=C(COC(=O)c1ncc(Cl)c(Cl)c1Cl)NCc1ccccc1,,-15.5% (inactive)
O=C(N/N=C/c1c[nH]c2ccccc12)c1cc2ccccc2o1,14.6 µM (active),
Fc1ccccc1/C=N/n1c(-c2cccnc2)n[nH]c1=S,,5.67% (inactive)
CC(NC(=O)CC1SC(N)=NC1=O)c1ccccc1 (centres undefined),,-7.27% (inactive)
CCC(=O)Nc1ccccc1C(=O)N1CCN(Cc2ccccc2)CC1,,-9.21% (inactive)
CC(C)[C@@H]1NC(=O)c2cc([N+](=O)[O-])cc(I)c2NCCC[C@@H](C(=O)NC(CC(=O)O)C(N)=O)NC(=O)[C@H](CO)NC1=O (some centres undefined),,-22.2% (inactive)
